Results on 56 molecules are retold here after ChEMBL document CHEMBL4513216, “Probing the Open Global Health Chemical Diversity Library for Multistage-Active Starting Points for Next-Generation Antimalarials” (ACS Infect Dis, 2020).

About 8,600 (12%) of roughly 69,000 compounds showed an effect of 50% or more. This is one part of a sample in which strong results are shown more often than they occur.

The test concerns Plasmodium berghei. Put plainly: Screen against P. berghei liver stage (PbLuc), transformed with Luciferase, at 10uM. It counts as functional, HepG2. The conditions noted are these: tested at 10 uM.
Turning to `CCOc1ncccc1CNC(=O)Nc1cc(C)nn1C`, the INHIBITION is given as -19.6%.

Regarding `CCCS(=O)(=O)N1C[C@@H](c2nc(C)no2)C[C@H]2OCC[C@H]21`, the INHIBITION was found to be 33%.

With `Cc1ccc(N2N=C(C(N)=O)S(=O)(=O)c3cccnc32)cc1`, the INHIBITION is listed as 41.5%.

For the molecule `COC(=O)N1CCC2(CC1)CC(c1ccccc1)CN(C)C2` (stereo unspecified), the INHIBITION was determined as 39.4%.

Regarding `CC(C)(C)OCCN1CCCC1c1nc(Cc2ccc(F)cc2)no1` (stereo unspecified), the INHIBITION was determined as 10.6%.

`Cc1cccn2c(=O)cc(CSCC(=O)Nc3nnc(C(C)C)s3)nc12`: the INHIBITION is given as 14.7%.

In the case of `Cc1nc(C2CCCN2C(=O)c2ccc(N(C)C)nn2)no1` (stereo unspecified), the INHIBITION worked out at -16.98%.

With `CCCc1noc(C2CCN(C(=O)CCn3nc(C)cc3C)CC2)n1`, the INHIBITION was 36.6%.

For `Cc1ccccc1C1CCN(CCn2cc(-c3nccs3)nn2)C1` (stereo unspecified), the INHIBITION came out at 4.15%.

Regarding `Cc1ccc(C2CSCCN2C(=O)c2cnsn2)o1` (stereo unspecified), the INHIBITION worked out at 8.46%.

On to `CC(C)(C)c1nc(CC(=O)N2CCCC(n3cncn3)C2)cs1` (stereo unspecified), for which the INHIBITION was 47.65%.

With `CCc1nccc(CN2CCC(CNC(=O)C3CCC(C)CC3)C2)n1` (stereo unspecified), the INHIBITION is given as 7.43%.

For `O=C1O[C@@H]2CN(C3CCOCC3)C[C@@H]2N1CCCc1ccc(F)cc1`, the INHIBITION is listed as 33%.

As for `CC(=O)N1CCc2ncn(C)c2C1C(=O)N1CCCC1` (stereo unspecified), the INHIBITION worked out at 45.8%.

On to `N#Cc1ccccc1C(=O)N1C[C@@H]2CC[C@H]1CN(Cc1ccccc1)C2`, for which the INHIBITION is given as 27.6%.

As to `C=C(C)COc1ccccc1CNC(CC)c1ccnn1C` (stereo unspecified), the INHIBITION is on record as 36.7%.

On to `C[C@@H]1CN(C(=O)CCN2CCCC2)CC[C@@]1(O)C1CCC1`, for which the INHIBITION is given as 27.9%.

As for `COc1ccc(C2CCCN2C(=O)NCCCn2cccn2)cc1` (stereo unspecified), the INHIBITION was 56%.

For `Cn1cc(CCC(=O)N2CCN(Cc3ccncc3)CC2)cn1`, the INHIBITION is reported as 27.1%.

For `CC(C)NC(=O)c1sccc1N(C)S(=O)(=O)c1ccc(Cl)cc1`, the INHIBITION was 0%.

Regarding `CC(C)CCN1CCNC(=O)C1CC(=O)NCCc1cc(O)ncn1` (stereo unspecified), the INHIBITION is recorded as 12.8%.

Regarding `CCOc1c(Br)cc(/C=C/c2ncc(C(=O)O)s2)cc1OC`, the INHIBITION was found to be -39.3%.

For the molecule `Cn1cnc(S(=O)(=O)N2CCSC3(CCCCC3)C2)c1`, the INHIBITION worked out at -37.8%.

Regarding `Cc1csc(C(=O)N2CCC3(CC(N(C)c4ccncn4)C3)C2)c1` (stereo unspecified), the INHIBITION is listed as -10.8%.

In the case of `CN(C)CCN1CCOC2(CCN(c3nccs3)CC2)c2ccccc21`, the INHIBITION stood at 58.5%.

Turning to `CC(C)Nc1nc(-c2ccccc2)nc2c1CCN(C(=O)CC#N)CC2`, the INHIBITION was found to be 72%.

For the molecule `CN(C)C(=O)CS(=O)(=O)Cc1cc(Cl)c2c(c1)OCCO2`, the INHIBITION worked out at 16.9%.

As for `CCc1nnc2n1CCN(C(=O)c1cnc(C3CC3)s1)C2`, the INHIBITION was 13.9%.

In the case of `CCCOc1ccc(Cl)cc1NC(=O)NCCC(=O)N(C)C`, the INHIBITION is -5.32%.

As for `CCOc1cc(C)nc(N2CCN(Cc3nccn3CC)CC2)n1`, the INHIBITION is 50.8%.

Consider `Cn1ccnc1CN1C[C@H](N2CCOCC2)[C@@H]2OCCC[C@@H]21`, for which the INHIBITION came out at 37.8%.

Take `c1cnc2[nH]c(C3CCCC3)c(CN3CCCCC3)c2c1`: the INHIBITION is given as -2.11%.

Turning to `COc1ccccc1N1CCN(C(=O)CSCC2CC2)C(C)C1` (stereo unspecified), the INHIBITION was 51.2%.

`O=C(Cn1ccnc1)N1C[C@@H]2CC[C@H](Oc3cccc(F)c3)[C@@H]2C1`: the INHIBITION was determined as 1.5%.

`COCCOc1ccccc1CNCc1c(C)nn(C)c1N(C)C`: the INHIBITION is given as -2.44%.

On to `Cc1cc(CN(C)C(=O)CN2CC3(CCNCC3)OC2=O)n(C)n1`, for which the INHIBITION is reported as 64.8%.

With `N#CCSCCCN1CCN(C(=O)C2CCCC2)CC1`, the INHIBITION stood at 50.7%.

With `O=C(NCCC1=CCCCC1)NC1CCCc2c1cnn2CCO` (stereo unspecified), the INHIBITION worked out at 62%.

`CS(=O)(=O)N1CCC(CNC(=O)c2cnccn2)CC1`: the INHIBITION is listed as 43.8%.

Take `COc1nn(C)cc1C(=O)NCC1(O)CCOCC1`: the INHIBITION is 15.7%.

Take `COCCCOc1ccc(C(=O)N(C)Cc2cccc(O)c2)cn1`: the INHIBITION is given as 38%.

Turning to `Cn1cnc2ccc(NC(=O)CC3CCN(S(C)(=O)=O)CC3)cc21`, the INHIBITION is -9.2%.

For `Cc1ccc(C)c2c(C)c(C(=O)NCCCn3ccnn3)[nH]c12`, the INHIBITION turned out to be 47.2%.

As for `CC(C)CCN1C(=O)c2ccc(C(=O)NCCc3c[nH]cn3)cc2C1=O`, the INHIBITION is given as 65.4%.

Turning to `O=C(Nc1cncc(Br)c1O)c1ccon1`, the INHIBITION is 83.2%.

On to `CCc1nn(C)c(Cl)c1CN1CCN(c2nc(C(N)=O)cs2)CC1`, for which the INHIBITION is 24.1%.

On to `CN1CCC(N(CCc2ccccc2)C(=O)c2cc[nH]c2)CC1`, for which the INHIBITION turned out to be 32.8%.

As to `CN(C)c1ncc(-c2ccc(C(N)=O)cc2)c(C2CCNC2)n1` (stereo unspecified), the INHIBITION came to 6.33%.

Regarding `Cc1cccc(CN2CCC3(CCCN(C(=O)NC(C)C)C3)C2=O)n1` (stereo unspecified), the INHIBITION was 8.67%.

Turning to `Cc1nc(CN(Cc2cccs2)C2CCS(=O)(=O)C2)oc1C` (stereo unspecified), the INHIBITION was determined as 19.5%.

Consider `CN(C)C(=O)c1cn[nH]c1C1CCCN1Cc1c[nH]cn1` (stereo unspecified), for which the INHIBITION is reported as 18.4%.

On to `O=C(CN1CCOC(Cn2cccn2)C1)Nc1ccncc1` (stereo unspecified), for which the INHIBITION is -18.2%.

Consider `CN1CC[C@H]2[C@H](C[C@@H](Cn3cncn3)N2c2nccs2)C1`, for which the INHIBITION is 69.7%.

In the case of `Cc1noc(C2CCC3(CCN(C(=O)c4ncccn4)CC3)O2)n1` (stereo unspecified), the INHIBITION is recorded as -14.2%.

With `c1nc(N2CCOCC2)sc1-c1cncn1CCCN1CCCCC1`, the INHIBITION amounted to 8.32%.

For the molecule `CCC(C)CNc1ccc2oc(COC)nc2c1` (stereo unspecified), the INHIBITION is on record as -23.2%.
